# CYP2C9 inh: blockers of cytochrome P450 2C9 activity – biochemical, luminescence, ADME assay, primary screen; CYP2C9 Supersomes, luciferin-H conversion; 96,000 compounds, 20% hits; AID 777, 2007; inhibition, % at 5 µM; P11712;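 active means blocking of liver enzyme CYP2C9 beyond about 50% at 5 µM, limit read from the data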
# CYP2C9 act: human CYP2C9 activators, primary screen, biochemical, luminescence; Cytochrome P450 2C9 (Homo sapiens), P11712; 96,000 compounds, 1.4% hits; activation factor at 5 µM; recombinant CYP2C9, luciferin-H conversion; hits give high values; factor 1 = untreated enzyme, 0 = blocked;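 active means activation factor of 2 or more for CYP2C9 at a 5 µM dose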;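 further: 0 = sulfaphenazole-blocked wells and 1 = vehicle-only wells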
# CYP2C19 activ: human CYP2C19 activators, primary screen, biochemical, luminescence; recombinant CYP2C19, luciferin-H EGE luminescence; hits give high values; 0 = fully inhibited enzyme, 1 = untreated enzyme; activation factor at 5 µM; AID 1025, 2008; Cytochrome P450 2C19 (Homo sapiens), P33261; 96,000 tested, under 10 active;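 active means activation factor of at least 2 at 5 µM in the primary screen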;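 further: 0 = wells with 2.5 mM tranylcypromine and 1 = vehicle-only wells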
# CYP2C19 inhib: blockers of cytochrome P450 2C19 activity – biochemical, luminescence, ADME assay, primary screen | P33261 | CYP2C19 Supersomes, luciferin-H EGE luminescence, 30 min | inhibition, % at 5 µM | 96,000 compounds, 21% hits | AID 778, 2007;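 active means CYP2C19 inhibition above a set limit at 5 µM in the primary screen, cut at about 50% in these data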;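 further: plate controls were negative control wells for no effect and 2.5 mM tranylcypromine positive control for full effect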
# Cav3 T inh: Cav3.2 calcium influx blockers – cell-based, Fluo-4 calcium fluorescence, FDSS, MLSMR library, primary screen. 100,000 compounds, 4% hits. AID 449739, 2010. B-score at 10 µM. Cav3.2-expressing cells; hits give low values. Voltage-dependent T-type calcium channel subunit alpha-1H (Homo sapiens), O95180;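 active means single-dose well whose peak fluorescence ratio is a statistical outlier from its plate by either plate-standardised score or position-corrected B-score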
# An asterisk follows results filed as active; . = no result shown. Rows were chosen to be rich in hits. Some 27% of all compounds tested hit in one or more screens of this group.
SMILES,CYP2C9 inh,CYP2C9 act,CYP2C19 activ,CYP2C19 inhib,Cav3 T inh
CN(C)c1nc(SCc2ccccc2Cl)nc2c1CCCC2,21,0.8,0.2,80*,0.47
COCC(COCCCNC(=O)Nc1ccc(Br)cc1)OC (stereo not given),22,0.8,0.6,36,0.9
NC(=S)Nc1nc2ccccc2[nH]c1=O,0,1,1,0,.
COc1ccc(S(=O)(=O)N2C3CCC2CC(NC(=O)C2CC2)C3)cc1 (stereo not given),4,1,0.8,18,0.62
COCCNC(=O)C1CCCN(c2nn3c(=O)cc(C)nc3s2)C1 (stereo not given),13,0.9,0.9,6,0.22
c1ccc(-c2cnnc(N3CCCCC3)n2)cc1,43,0.6,0.2,83*,-0.32
O=C(CN1C(=O)c2ccccc2C1=O)Nc1ccccc1F,14,0.9,0.8,22,0.0075
CCCc1cc(C(=O)Nc2sc(C)c(C)c2C(=O)OCC)no1,-79,1.8,1.1,-13,-0.5
COc1ccc(C(=O)CSc2nnc(-c3ccccn3)n2Cc2ccco2)cc1,66*,0.3,0.7,29,-1.7
Cc1cccc(C)c1NC(=O)CSc1nnc(-c2ccoc2C)n1C,-1,1,0.7,32,0.13
COc1ccccc1C1/C(=C(/O)c2ccccc2)C(=O)C(=O)N1CC(C)C (stereo not given),59*,0.4,1.1,-10,-1.3
CCCCc1ccc(NC(=O)CSC2=C(C#N)C(c3ccco3)C3=C(CCCC3=O)N2)cc1 (stereo not given),92*,0.1,0.2,76*,-3.3
O=C(c1ccc(Br)s1)N1CCCC1,-18,1.2,0.7,34,0.03
CC(O)c1c(OCc2ccccc2)ncnc1OCc1ccccc1 (stereo not given),33,0.7,0.6,39,-5.1*
Cn1c(SCC(=O)N2CCCc3ccccc32)nnc1-c1ccccc1,4,1,0.6,39,2.5
Cc1ccc(Cn2ccc(=O)c(OCc3c(Cl)cccc3Cl)c2C)cc1,45,0.6,0.3,65*,0.12
CCOC(=O)NCC(C)(C)CNC(=O)OCC,-4,1,1,-1,-0.52
N#Cc1c(NC(=O)c2ccncc2)sc2c1CCC2,53*,0.5,0.3,73*,-0.19
Cc1ccc(CN(Cc2cc3cc4c(cc3[nH]c2=O)OCCO4)Cc2nnnn2Cc2ccco2)cc1,96*,0,0.1,88*,-3.2
COc1ccccc1-c1nc(-c2cccc(C)c2)no1,-17,1.2,0.5,49,0.29
CC(=O)c1ccc(-c2cc([C@H]3[C@H]4C=CC[C@@H](C)[C@@H]4C(=O)N3Cc3ccccc3)ccc2F)cc1,.,.,.,.,-2.4
Cc1c(C(=O)NCC2CCCO2)sc2nc(-c3ccc(F)cc3)cn12 (stereo not given),55*,0.4,1,-2,0.51
Cc1ccc(-c2nn3c(C)nnc3s2)cc1NC(=O)CSc1ccc(Cl)cc1,.,.,.,.,-0.84
CCNc1ccc(C(=O)OCC)cc1NC(=O)c1cccc(N(C)C)c1,50*,0.5,0.7,28,-1.8
Cc1ccccc1C(=O)N1CCN(c2ccc(NC(=O)c3ccco3)cc2Cl)CC1,44,0.6,0.6,43,-0.6
SMILES,CYP2C9 inh,CYP2C9 act,CYP2C19 activ,CYP2C19 inhib,Cav3 T inh
Cn1c(-c2ccc(F)cc2)cnc1NCc1cccc(F)c1,37,0.6,0.5,53*,-0.12
Cn1ccnc1SCC(=O)Nc1cc(C(F)(F)F)ccc1N1CCOCC1,22,0.8,0.7,31,-0.056
CCN(CC)CCCNC(=O)C1c2ccccc2C(=O)N(C)C1c1ccc(OC)cc1 (stereo not given),-2,1,1.1,-8,-0.088
CCOC(=O)c1c(NC(=O)CC)sc(C(C)=O)c1C,77*,0.2,0.3,69*,.
COc1cc(C[C@H](C)[C@H](C)Cc2ccc3c(c2)OCO3)ccc1O,.,.,.,.,-0.12
COc1ccc(CCNC(=O)CN(c2ccc(OC)c(OC)c2)S(C)(=O)=O)cc1,80*,0.2,0.6,38,0.6
COc1ccccc1C(=O)N1CCN=C1c1ccccc1,-70,1.7,0.7,33,0.051
CCOc1ccc(C2OC(=O)Cc3cc(OC)c(OC)cc32)cc1 (stereo not given),26,0.7,0.6,35,-0.39
COc1ccc(CCNS(=O)(=O)c2ccc3c(c2)OCCO3)cc1,24,0.8,0.2,76*,-0.28
O=C(O)c1cc(S(=O)(=O)Nc2ccc3c(c2)OCCO3)c(Cl)cc1Cl,51*,0.5,0.9,15,0.069
Cc1ccc(O)c(C2=NOC(O)(C(F)(F)C(F)F)C2)c1 (stereo not given),53*,0.5,0.2,84*,-1.4
O=C(Nc1ccccc1)O/N=C(\c1ccccc1)c1ccccn1,61*,0.4,0.8,24,-0.35
Clc1ccc(Cn2ncc3c(NCc4ccccc4)ncnc32)cc1,40,0.6,1.1,-9,-6.9*
Cc1ccc(C(=O)Nc2cccnc2)cc1S(=O)(=O)N1CCOCC1,36,0.6,0.5,47,0.79
CCOC(=O)c1c(NC(C)=O)sc2c1CCCNC2=O,-13,1.1,1,-2,1.9
Clc1ccc(C2=Nn3c(nnc3-c3cccs3)SC2)cc1,.,.,.,.,0.79
COCCN1C(=O)N[C@@H](c2cccc(F)c2)C(C(C)=O)=C1C,.,.,.,.,0.53
O=C(Nc1cccc(F)c1)c1ccc2c(c1)OCO2,50*,0.5,0.1,94*,0.3
CSc1ccc(N2CCN(CCCNC(=O)Nc3ccccc3F)CC2)cc1,21,0.8,0.8,20,-2.3
CCCc1n[nH]c2c1C(=O)CC(C)(C)C2,-7,1.1,1,1,-0.014
CCCSc1nc(N2CCCC2)c2c(c1C#N)CC(C)(C)OC2,94*,0.1,0.4,57*,-0.46
CSc1ccc(-c2nnn(Cc3ccc(Br)cc3)n2)cc1,30,0.7,0.2,75*,-2
O=C(Cc1cccs1)OCC(=O)c1ccco1,8,0.9,0.7,26,-0.072
COc1ccc(CCNC(=O)CCNS(=O)(=O)c2cccc3nsnc23)cc1OC,35,0.6,0.3,72*,2
